The results in this text go back to PubChem BioAssay AID624504 (Sanford-Burnham Center for Chemical Genomics, 2012).

The structures appear in SMILES notation. Out of some 5,000 compounds screened, about 3,900 (78%) were called active. Rule as the data show it: active = inhibition above about 22%; inactive = the rest. The set was probably picked from earlier hits. Only a sample is shown.

This test is described as follows: fluorescence retest of MPTP screen hits in isolated mitochondria, single concentration (AID 624504).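 Also: 0% = DMSO vehicle and 100% = positive control.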 The settings on record: membrane potential, Rhodamine 123 fluorescence, at 10 µM, hits give high values.
A word on the inhibition: it is the relative decrease from the control value, in per cent. As to `O=[N+]([O-])c1cc(Cl)cc(/C=N/NC(=S)Nc2cc(S(=O)(=O)N3CCOCC3)ccc2Cl)c1O`, the inhibition was 5.99% (inactive).

With `O=C(CSCc1ccc(Br)cc1)Nc1ccc(S(=O)(=O)N2CCCCCC2)cc1`, the inhibition was 80.4% (active).

For `CCOC(=O)N1CCN(C(=O)C2CCN(c3ncnc4c3sc3cccc(F)c34)CC2)CC1`, the inhibition was 94.4% (active).

Turning to `O=C(Nc1nc2ccc([N+](=O)[O-])cc2s1)c1ccc(S(=O)(=O)N2CCCc3ccccc32)cc1`, the inhibition was 74.7% (active).

Regarding `COc1cc2c3c(c1)/C(=C1/SC(=S)NC1=O)C(=O)N3C(C)(C)C=C2C`, the inhibition is 49.1% (active).

In the case of `Cc1oc2cc([N+](=O)[O-])c(O)c([N+](=O)[O-])c2c1C(=O)c1ccc(Br)cc1`, the inhibition was 61.8% (active).

In the case of `CCCCCC(O)c1cccc(OCc2ccc3ccccc3n2)c1` (stereo not given), the inhibition is 76.1% (active).

Regarding `O=C(/C(=C/c1cccc(Cl)c1)c1nc2ccccc2[nH]1)c1ccccc1`, the inhibition was 77.4% (active).

In the case of `N#C/C(=C(/O)Cc1cccc2ccccc12)c1nc2ccccc2s1`, the inhibition is 69.1% (active).

In the case of `CCCCCCc1cc2cc(-c3nnc(-c4ccccc4)o3)c(=O)oc2cc1O`, the inhibition is 1.15% (inactive).

Take `Cc1[nH]n(-c2cccc(Cl)c2)c(=O)c1-c1ccc(Cl)cc1`: the inhibition is 98.6% (active).

Take `CCN1CCC(O)(/C=C/c2ccc(C)cc2)C(C(=O)/C=C/c2ccc(C)cc2)C1` (stereo not given): the inhibition is -14.1% (inactive).

Consider `Cc1nnc(NC(=O)Nc2ccc(Cl)c(Cl)c2)s1`, for which the inhibition was 94% (active).

As to `Cc1cccc(NC(=S)Nc2ccc(Br)cc2)c1`, the inhibition was 102% (active).

On to `CN(Cc1cccnc1)C(=O)c1cc(COc2ccc3ncccc3c2)on1`, for which the inhibition was 73% (active).

In the case of `COc1ccc(/C=C2/SC(=O)N(CCCCCC(=O)Nc3ccccc3C(=O)O)C2=S)cc1`, the inhibition was 46.1% (active).

Consider `O=C(Cc1cccc2ccccc12)NNC(=O)Nc1ccc(Cl)cc1`, for which the inhibition is 85.8% (active).

As for `Cc1nn(Cc2ccccc2)c2c1C(c1ccccc1)C(C#N)=C(N)O2` (stereo not given), the inhibition was -0.3% (inactive).

As to `c1ccc(-c2cc3c(NCC4COc5ccccc5O4)ncnc3s2)cc1` (stereo not given), the inhibition is 70.6% (active).

`O=C(Nc1cccc(S(=O)(=O)Nc2ccc(Cl)cc2)c1)c1ccc2c(c1)OCCO2`: the inhibition is 80.9% (active).

With `COc1cc(NC(=O)Nc2ccc(C)cc2)cc([N+](=O)[O-])c1`, the inhibition is 95.5% (active).

Consider `CN(c1cccc(NC(=O)Nc2ccc(Cl)cc2)c1)S(C)(=O)=O`, for which the inhibition is 91.2% (active).

Consider `S=C(NCc1ccc(Cl)cc1)NC12CC3CC(CC(C3)C1)C2`, for which the inhibition was 83.4% (active).

In the case of `O=c1c2ccccc2nc2n1C(CSCc1ccccc1)CS2` (stereo not given), the inhibition is 26.1% (active).

For `N#C[C@]1(S(=O)(=O)c2ccccc2)C[C@@H]2ON=C(c3cccc(Br)c3)[C@@H]2C1`, the inhibition is 90.7% (active).

As for `Cc1cc(C(=O)CSc2nc(N)cc(=O)[nH]2)c(C)n1Cc1ccco1`, the inhibition is 46.4% (active).

`CCCCOC(=O)CNc1nnc(SCC(=O)OCC)[nH]c1=O`: the inhibition is -7.97% (inactive).

`Cc1ccc(NC(=O)CN(C)CC(=O)Nc2cccc(F)c2)cc1[N+](=O)[O-]`: the inhibition was 100% (active).

On to `COc1ccccc1Oc1ccc(S(=O)(=O)Nc2cccnc2)cc1`, for which the inhibition was 70.1% (active).

Take `COc1ccc(S(=O)(=O)NCCCCOc2ccc(Cl)cc2)cc1`: the inhibition is 88.4% (active).

Regarding `CCCC[C@@H]1CN=C(N)N1CCc1cc(C(F)(F)F)cc(C(F)(F)F)c1`, the inhibition is -7.58% (inactive).

For `CCc1cc2c(N3CCN(c4nnc(CC)s4)CC3)ncnc2s1`, the inhibition is 41.8% (active).

For `S=C(NCc1ccc(Cl)cc1)NC1CCCCC1`, the inhibition is 92.6% (active).

In the case of `CCCc1nc2scc(-c3ccc(C)cc3)c2c(=O)n1N`, the inhibition is 20.9% (active).

Consider `NC[C@H](Cc1ccccc1)NCCc1cc(C(F)(F)F)cc(C(F)(F)F)c1`, for which the inhibition was -12% (inactive).

On to `CCC(C)(C)c1ccc(Oc2ccc(NC(=O)COC(=O)C3=COCCO3)cc2)cc1`, for which the inhibition was 55.3% (active).

As to `O=C(Nc1ccc(Cl)cc1)Nc1nnc(/C=C/c2ccccc2)s1`, the inhibition was 67% (active).

For `Cc1cc(C)cc(NC(=S)NCc2ccc(F)cc2)c1`, the inhibition was 57.4% (active).

Turning to `O=C(Nc1nnc(SCc2ccccc2Cl)s1)c1cccc([N+](=O)[O-])c1`, the inhibition was 79.5% (active).

For the compound `O=C(CC(O)(C(F)(F)F)C(F)(F)F)Nc1ccc(Cl)c(Cl)c1`, the inhibition is 84.9% (active).

Turning to `FC(F)(F)Oc1ccc(NC(=S)NCc2ccccc2)cc1`, the inhibition was 90.9% (active).

Take `COc1ccc(Sc2ccc(NC(=O)c3cccc(Cl)c3)cc2C#N)cc1`: the inhibition is 77.8% (active).

Take `CC(=N\NC(=O)c1cc(Br)ccc1O)/C(=N/O)C(=O)Nc1ccccc1`: the inhibition is 78.4% (active).

As for `CCCCCCCCCCCCN1C(=O)CSC1c1cccnc1` (stereo not given), the inhibition is 19.9% (inactive).

Turning to `Fc1ccc(N2N=C(c3cccs3)CC2c2ccco2)c(F)c1` (stereo not given), the inhibition is -15.1% (inactive).
